AHR activator: AHR activators, primary screen, cell-based, luminescence, luciferase reporter, human. AHR-responsive luciferase reporter cells. activation, % at 5 µM. hit rate 2.5% among 320,000; in the data active means activation above about 47%;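 further: 0% = vehicle wells and 100% = reference agonist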
DAX1 inh-1: DAX1 (NR0B1) inhibitors, primary screen, cell-based, HEK293, Gal4-DAX1, luciferase luminescence. HEK293 Gal4-DAX1 luciferase reporter. inhibition, % at 6.75 µM. hit rate 0.99% among 340,000. Nuclear receptor subfamily 0 group B member 1 (Homo sapiens), P51843;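 active means inhibition above the mean over all tested compounds plus 3 SD, cut at about 4.2% in these data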;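 further: 0% = DAX1-transfected cells with DMSO and 100% = empty-vector control cells with DMSO; inhibition shows as a rise in luminescence from relieved DAX1 repression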
Target sequence (P51843 207-470 limits assumed): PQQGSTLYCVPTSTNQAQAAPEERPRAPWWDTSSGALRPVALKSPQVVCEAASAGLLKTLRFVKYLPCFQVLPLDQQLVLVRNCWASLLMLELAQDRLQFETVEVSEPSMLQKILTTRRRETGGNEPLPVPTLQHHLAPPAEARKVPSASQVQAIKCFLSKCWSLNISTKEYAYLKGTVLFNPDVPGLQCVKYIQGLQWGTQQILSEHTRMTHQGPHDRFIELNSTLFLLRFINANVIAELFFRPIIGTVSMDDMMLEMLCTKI
hcDAF-12 act: H. contortus DAF-12 nuclear receptor activators, primary screen, cell-based, luminescence, HEK293, lit1-tk-luc reporter; HEK293 hcDAF-12 lit1-tk-luc reporter; 0% DMSO, 100% Δ7-dafachronic acid; activation, % at 6.8 µM; hit rate 1.4% among 370,000; AID 652067, 2013;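 active means activation above the mean of all tested compounds plus 3 SD, cut at about 5.5% in these data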;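 further: 100% = response to 3 µM Δ7-dafachronic acid high control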
ssDAF12 agonist: S. stercoralis DAF-12 nuclear receptor activators, primary screen, cell-based, luminescence, HEK293, GRIP1 co-expression, lit1-tk-luc. hit rate 1% among 370,000. HEK293 ssDAF-12/GRIP1 lit1-tk-luc reporter; % of 3 µM dafachronic acid response. activation, % at 6.8 µM;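 active means activation above the mean over all tested compounds plus 3 SD, cut at about 0.9% in these data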;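 further: 0% = DMSO-only wells and 100% = 3 µM delta7-dafachronic acid wells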
hgDAF12 agonist: H. glycines DAF-12 receptor agonists, primary screen, cell-based, luminescence, HEK293, GAL4 fusion, UAS-luciferase | hit rate 1.8% among 370,000 | AID 687014, 2013 | Nuclear hormone receptor DAF-12 (Heterodera glycines), GAL4 fusion | HEK293 GAL4-hgDAF12 UAS-luciferase reporter, agonist luminescence; normalized to butyrate control | activation, % at 6.8 µM;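 active means activation above a cutoff set at the mean of all screened compounds plus 3 SD, cut at about 10% in these data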;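 further: 0% = DMSO wells and 100% = sodium butyrate wells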
DAX1 inh-2: DAX1 (NR0B1) inhibitors on StAR promoter, primary screen, cell-based, luminescence, SF-1 (NR5A1), full-length DAX-1 | HEK293T StAR-luciferase reporter, SF-1/DAX-1 repression relief | inhibition, % at 6.8 µM | hit rate 1.1% among 370,000 | AID 652010, 2013;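 active means inhibition above the mean over all tested compounds plus 3 SD, cut at about 3.6% in these data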;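 further: 0% = DAX-1 cells with DMSO and 100% = cells lacking DAX-1 with DMSO; higher inhibition means more luminescence from relief of DAX-1 repression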
The depositor's hits bear a star. This is a sample that favours compounds with a hit; in the whole collection about 5.7% have one here.

What do the screens show for `Oc1ccc(/C=N/n2c3ccccc3c3ccccc32)cc1`?
AHR activator: 55*; DAX1 inh-1: 0; hcDAF-12 act: 0; ssDAF12 agonist: 0; hgDAF12 agonist: 5; DAX1 inh-2: 0

What do the screens show for `O=C(CN1CCN(CCN2C(=O)c3cccc4cccc(c34)C2=O)CC1)c1ccc(F)cc1`?
AHR activator: 31; DAX1 inh-1: 0; hcDAF-12 act: 0; ssDAF12 agonist: -1; hgDAF12 agonist: 0; DAX1 inh-2: -1

Results for Clc1ccc(-c2csc(Nc3cccnc3)n2)cc1 ?
AHR activator: 81*; DAX1 inh-1: 2; hcDAF-12 act: 1; ssDAF12 agonist: -1; hgDAF12 agonist: 3; DAX1 inh-2: 0

Results for CC(C)NC(=S)N=Nc1c(O)[nH]c2ccc([N+](=O)[O-])cc12 ?
AHR activator: 60*; DAX1 inh-1: 0; hcDAF-12 act: 1; ssDAF12 agonist: -1; hgDAF12 agonist: 3; DAX1 inh-2: -1

What do the screens show for `Cc1ccc(NC2CCCN(C(=O)c3cn(C)c4ccccc34)C2)cc1C` (stereo not drawn)?
AHR activator: 22; DAX1 inh-1: 0; hcDAF-12 act: -1; ssDAF12 agonist: -1; hgDAF12 agonist: -1; DAX1 inh-2: 1

Results for Cc1ccc2nc(-c3ccc(-c4ccccn4)s3)cn2c1 ?
AHR activator: -9; DAX1 inh-1: 4; hcDAF-12 act: 4; ssDAF12 agonist: 0; hgDAF12 agonist: 12*; DAX1 inh-2: 1

Results for O=C(c1ccccc1)N1CCCC(C(=O)N2CCN(c3ccccc3)CC2)C1 (stereo not drawn) ?
AHR activator: -1; DAX1 inh-1: -1; hcDAF-12 act: -1; ssDAF12 agonist: -1; hgDAF12 agonist: 0; DAX1 inh-2: 0

What do the screens show for `Nc1nonc1C(=Nc1ccc(Br)cc1)NO`?
AHR activator: 66*; DAX1 inh-1: 1; hcDAF-12 act: 4; ssDAF12 agonist: 0; hgDAF12 agonist: 2; DAX1 inh-2: 1

What do the screens show for `O=C(Cn1cc(S(=O)(=O)Cc2ccccc2F)c2ccccc21)N1CCOCC1`?
AHR activator: 10; DAX1 inh-1: 0; hcDAF-12 act: 0; ssDAF12 agonist: -1; hgDAF12 agonist: 11*; DAX1 inh-2: 0

Results for Cn1c2ccccc2c2ncn(CCCN3CCOCC3)c(=O)c21 ?
AHR activator: 50*; DAX1 inh-1: 2; hcDAF-12 act: 5; ssDAF12 agonist: 0; hgDAF12 agonist: 0; DAX1 inh-2: 0

Results for CCOC(=O)c1[nH]c(C)c(C(=O)Nc2ccccc2F)c1C ?
AHR activator: 3; DAX1 inh-1: -1; hcDAF-12 act: 1; ssDAF12 agonist: -1; hgDAF12 agonist: 10; DAX1 inh-2: -1

Results for O=c1cc(-c2ccc(O)cc2)oc2ccc(O)cc12 ?
AHR activator: 1; DAX1 inh-1: 0; hcDAF-12 act: 2; ssDAF12 agonist: 0; hgDAF12 agonist: 13*; DAX1 inh-2: 2

What do the screens show for `O=C1CC(c2ccccc2)Oc2cc(O)cc(O)c21` (stereo not drawn)?
AHR activator: -2; DAX1 inh-1: 0; hcDAF-12 act: 0; ssDAF12 agonist: 0; hgDAF12 agonist: 2; DAX1 inh-2: 1

What do the screens show for `COC(=O)C[C@H]1C=C[C@@H](NS(=O)(=O)c2ccccc2)[C@@H](CO)O1`?
hcDAF-12 act: -1; ssDAF12 agonist: -1; hgDAF12 agonist: 0; DAX1 inh-2: 0

What do the screens show for `N#C/C(=C(/O)c1cccs1)c1nc2ccccc2[nH]1`?
AHR activator: 54*; DAX1 inh-1: 2; hcDAF-12 act: 0; ssDAF12 agonist: -1; hgDAF12 agonist: 3; DAX1 inh-2: 0
